GRIN3A LBD mod – binders of NR3A ligand-binding domain, primary screen, biophysical, differential scanning fluorimetry, uHTS | NR3A LBD differential scanning fluorimetry, Tm shift; 0% = protein alone, 100% = glycine-bound protein | 2.5% of 340,000 active | AID 1259313, 2017 | Tm shift relative to glycine control, % at 25 µM | Glutamate receptor ionotropic, NMDA 3A (GRIN3A) ligand-binding domain;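 active means melting temperature shift of at least 10% of the positive control shift, at one fixed dose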
sPLA2-III inh – human group III sPLA2 inhibitors, primary screen, biochemical, QFRET, BODIPY PC-A2 liposome substrate | QFRET BODIPY PC-A2 liposome hydrolysis, fluorescence | 0.56% of 370,000 active | inhibition, % at 12.2 µM | Group 3 secretory phospholipase A2 (Homo sapiens), Q9NZ20 | AID 743126, 2013;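 active means inhibition above mean plus 3 SD of compounds lying within the high and low control bounds, cut at about 19% in these data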
Target sequence (Q9NZ20 whole entry, looked up): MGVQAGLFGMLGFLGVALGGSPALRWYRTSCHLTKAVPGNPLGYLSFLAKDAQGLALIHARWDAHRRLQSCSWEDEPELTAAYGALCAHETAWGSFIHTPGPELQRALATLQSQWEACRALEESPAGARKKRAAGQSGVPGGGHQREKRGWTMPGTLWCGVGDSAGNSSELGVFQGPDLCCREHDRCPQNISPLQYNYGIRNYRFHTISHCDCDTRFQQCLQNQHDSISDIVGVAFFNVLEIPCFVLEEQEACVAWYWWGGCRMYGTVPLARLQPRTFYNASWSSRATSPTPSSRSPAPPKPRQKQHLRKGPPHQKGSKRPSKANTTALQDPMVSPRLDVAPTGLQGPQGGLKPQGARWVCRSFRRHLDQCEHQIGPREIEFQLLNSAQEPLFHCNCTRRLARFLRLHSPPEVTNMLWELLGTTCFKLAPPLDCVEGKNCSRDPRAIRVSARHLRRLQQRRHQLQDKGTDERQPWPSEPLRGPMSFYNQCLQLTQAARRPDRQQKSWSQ
ADAM10 inh – human ADAM10 inhibitors, primary screen, biochemical, QFRET, HTS; Disintegrin and metalloproteinase domain-containing protein 10 (Homo sapiens), O14672; 0.62% of 370,000 active; AID 720582, 2013; inhibition, % at 7 µM; recombinant ADAM10, EDANS/DABCYL FRET peptide cleavage, 3 h;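 active means inhibition above a per-campaign cutoff equal to the mean of compounds falling between control-based bounds plus 3 SD, cut at about 20% in these data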
ADAM17 inh – ADAM17 inhibitors, primary screen, biochemical, QFRET. Disintegrin and metalloproteinase domain-containing protein 17 (Homo sapiens), P78536. recombinant ADAM17, EDANS/DABCYL FRET peptide cleavage. inhibition, % at 6.95 µM. 0.83% of 370,000 active;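 active means inhibition above the mean of compounds lying between control limits plus 3 SD, set per campaign, cut at about 8.5% in these data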
FAS TE block – FAS thioesterase domain inhibitors, primary screen, biochemical, fluorescence intensity, uHTS. 0.67% of 360,000 active. Fatty acid synthase (Homo sapiens), P49327. recombinant FAS-TE, OMFH fluorogenic substrate, fluorescence endpoint. inhibition, % at 15 µM;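 active means compounds whose normalised, plate-corrected inhibition of enzyme fluorescence in the single-dose primary screen is 50% or more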
ADAM10 ctr – ADAM10 inhibitors, counter-screen for ADAM17 exosite inhibitor project, biochemical, FRET, human ADAM10; inhibition, % at 6.95 µM; AID 743256, 2014; 47% of 2,900 active; shares compounds with ADAM17 inh; recombinant ADAM10, EDANS/DABCYL FRET peptide cleavage, 3 h;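 active means mean inhibition over the triplicate runs exceeds the activity threshold set in the earlier primary screen, cut at about 20% in these data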
ADAM17 confirm – ADAM17 inhibitors, hit retest, confirmation, biochemical, QFRET peptide cleavage | shares compounds with ADAM17 inh | recombinant ADAM17, EDANS/DABCYL QFRET peptide cleavage | inhibition, % at 6.95 µM | 65% of 2,900 active;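 active means mean inhibition across replicates above the hit cutoff set in the primary screen, cut at about 8.5% in these data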
Each line names hits and unclear results; the compound was inactive in the other large screens (follow-up assays come after a bar, where shown). Only some compounds are listed: those with a hit (about 4.3% of all), similar ones and a draw of the others.

Cc1occc1-c1nnc(SCC(=O)Nc2ccccc2-c2ccccc2)n1C	none
CCNC(=S)NNC(=O)c1ccccn1	none
O=C(c1ccncc1)N1CC[C@H]2[C@H](CCCN2Cc2cc(F)cc(F)c2)C1	none (no result: GRIN3A LBD mod, FAS TE block)
O=C(NC1CCCCCCC1)c1c(O)c2ccccc2[nH]c1=O	ADAM17 inh 9.4 | ADAM10 ctr inactive | ADAM17 confirm inactive
COc1ccc(OC)c(NC(=O)CSc2nc(O)cc(=O)n2CC(C)C)c1	ADAM17 inh 9.3 | ADAM10 ctr inactive | ADAM17 confirm inactive
Cc1ccc(/C(CSc2nccn2-c2ncc(C(F)(F)F)cc2Cl)=N\O)cc1	ADAM17 inh 15 | ADAM10 ctr inactive | ADAM17 confirm 9.1
O=C(Cc1ccc(Cl)cc1Cl)Nc1ccc(OC(F)F)c(Cl)c1	none
CC1(C(=O)NS(=O)(=O)c2cccc(Cl)c2)CCN1C(=O)Cc1ccc(-c2ccccc2)cc1 (configuration not stated)	ADAM17 inh 9.0 (no result: GRIN3A LBD mod) | ADAM10 ctr inactive | ADAM17 confirm inactive
O=C1CC(N(CCc2ccccc2)C(=S)Nc2ccccc2)C(=O)N1c1ccccc1 (configuration not stated)	GRIN3A LBD mod 17, ADAM17 inh 8.7 | ADAM10 ctr inactive | ADAM17 confirm 8.9
Cc1ccc(S(=O)(=O)Nc2ccccc2CNc2ccccn2)cc1	ADAM17 inh 8.8 | ADAM10 ctr inactive | ADAM17 confirm 10
Cc1cccc(N2CCN(C(=O)c3ccc(CS(=O)Cc4ccc(Cl)cc4)o3)CC2)c1C (configuration not stated)	ADAM17 inh 11 | ADAM10 ctr inactive | ADAM17 confirm 12
CC(OC(=O)c1cc(S(=O)(=O)Nc2ccc(F)cc2)ccc1Cl)C(=O)Nc1ccc2c(c1)OCCO2 (configuration not stated)	ADAM17 inh 9.8 | ADAM10 ctr inactive | ADAM17 confirm inactive
CSCCC(NS(=O)(=O)c1ccc(Cl)cc1)C(=O)OCC(=O)c1c(C)[nH]c2ccccc12 (configuration not stated)	GRIN3A LBD mod 17, ADAM17 inh 9.7 | ADAM10 ctr 29 | ADAM17 confirm 17
COc1ccc(Oc2ccc(/C=C/C(=O)c3ccc(O)cc3)cc2[N+](=O)[O-])cc1	GRIN3A LBD mod 20, ADAM17 inh 9.6 | ADAM10 ctr 38 | ADAM17 confirm 22
Cc1ccc2c(c1)[C@H]1[C@H](CO2)[C@H](c2ccccc2)[C@]2(C)C(=O)N(Cc3ccccc3)CC(=O)N12	none
COC(=O)c1ccc(NC(=O)CSc2ccccc2)cc1	none
CCn1c(O)c(C=C2N=c3ccccc3=N2)sc1=S	none
COc1ccc(C#CCN(C)/C(N)=N/C(=O)OCc2ccccc2)cc1	none (no result: GRIN3A LBD mod, FAS TE block)
Cn1ncc2c(Nc3ccc(-c4ccccc4)cc3)ncnc21	none
CCS(=O)(=O)N1CCN(Cc2ccccc2OC)CC1	ADAM17 inh 10 | ADAM10 ctr inactive | ADAM17 confirm inactive
COc1ccccc1NC(=O)Cn1nc(-c2ccc(Cl)cc2)c2ccccc2c1=O	ADAM17 inh 8.7 | ADAM10 ctr inactive | ADAM17 confirm 14
Cc1ccc(CC2(c3ccccc3)NC(=O)NC2=O)cc1 (configuration not stated)	ADAM17 inh 18 | ADAM10 ctr inactive | ADAM17 confirm 18
CN(C)c1cc(Nc2ccc(O)cc2)c([N+](=O)[O-])c2nonc12	none
CCN(CC)C(=O)Cn1nc(Cc2ccncc2)c2ccccc2c1=O	none (no result: GRIN3A LBD mod, FAS TE block)
Cc1cc(C)cc(C(=O)NCC(=O)OCC(=O)N2CCN(S(=O)(=O)c3ccc4ccccc4c3)CC2)c1	ADAM17 inh 10 | ADAM10 ctr 26 | ADAM17 confirm 12
CC(=O)Nc1cccc(C(=O)OC(C)C(=O)N2CCc3ccccc32)c1 (configuration not stated)	none (no result: GRIN3A LBD mod)
C[C@H]1[C@@H](OC(=O)Nc2ccc(C#N)cc2)CC[C@@]23CCCN2C(=O)CCC[C@@H]13	none (no result: GRIN3A LBD mod, FAS TE block)
Cc1ccc(C(=O)OCC(=O)c2c[nH]c3ccccc23)cc1S(=O)(=O)N1CCOCC1	ADAM17 inh 10.0 | ADAM10 ctr inactive | ADAM17 confirm inactive
CCCC1CCC2(CCCN2CCOC(=S)Nc2cccc(Cl)c2)CC1 (configuration not stated)	none (no result: GRIN3A LBD mod, FAS TE block)
CCOC(=O)N1CCC(n2c(SCC(=O)Nc3ccccc3OC)nc3ccccc3c2=O)CC1	ADAM17 inh 10 | ADAM10 ctr 29 | ADAM17 confirm 16
O=C(NCCn1cc(SCc2ccccc2)c2ccccc21)c1ccccc1F	ADAM17 inh 10 | ADAM10 ctr inactive | ADAM17 confirm 9.2
O=C(c1ccc(COCC(F)(F)F)o1)N1CCCCCC1	ADAM17 inh 11 | ADAM10 ctr inactive | ADAM17 confirm inactive
O=C1NC(=O)C(Cc2ccc(Cl)cc2)(c2ccccc2)N1 (configuration not stated)	ADAM17 inh 40 | ADAM10 ctr inactive | ADAM17 confirm 65
Cc1ccc(NC(=O)COC(=O)c2nn(C)cc2Cl)cc1	none
N#Cc1cccc(NC(=O)OCCN2C(=O)CCC23CCC(c2ccccc2)CC3)c1 (configuration not stated)	none (no result: GRIN3A LBD mod, FAS TE block)
C/C(=N\NC(=O)c1c[nH]c2ccccc12)c1ccc2c(c1)OCO2	none
COc1ccc(C2OCCNC3C2C(=O)N(Cc2ccc(OC)cc2OC)C3Cc2ccccc2)cc1 (configuration not stated)	none (no result: GRIN3A LBD mod, FAS TE block)
CC(C)(C)N1Cc2nnn(CC3CCCCC3)c2-c2cc(F)ccc2S1(=O)=O	none (no result: GRIN3A LBD mod, FAS TE block)

Source: PubChem BioAssay
